According to PubChem BioAssay (NCATS):
Records with an inconclusive call do not appear. Entries that show only a call come without a potency. Calls of active or inactive are those of the source. Calls come from the whole dose curve; as a rule, active = well fitted cell-killing curve with a large enough effect; inconclusive = small, poorly fitted or top-dose-only effect; inactive = flat fitted curve, though single readings scatter.

Experiment: Quantitative highthroughput screen to assess conditional lethalithy of P12 Ichikawa cells grown in Human Plasma-Like Medium with dialyzed fetal bovine serum (HPLM+ds) (AID 1963879); note: nearly all actives have a fitted effect of over 35% in size
Details: ATP luminescence, 48 h; Potency: viability; series mostly up to 45.8 µM
Source text: Assay Provider: Jason Cantor Ph.D.
Department of Biochemistry
University of Wisconsin-Madison, Madison, WI, USA
Chemical screening studies have identified drug sensitivities across hundreds of cancer cell lines but most putative therapeutics fail to translate. Discovery and development of drug candidates in models that more accurately reflect nutrient levels in human blood is a major challenge. Here we performed high-throughput screens in conventional versus Human Plasma-Like Medium (HPLM) to identify compounds that were "missed" when screening using the artificial culture condition. Sets of conditional anticancer compounds spanned phases of clinical development and included non-oncology drugs were assessed. […] We also traced conditional phenotypes for several chemotherapeutics to availability of HPLM-specific metabolites and confirmed others for compounds whose reported targets are encoded by nonessential genes. Our findings establish generalizable strategies for exploiting conditional lethality in HPLM to reveal therapeutic candidates and mechanisms of action in cancer cells.
Described herein are the results of each viability screens against three cell lines: NOMO1 (an acute myeloid leukemia cell line); P12-Ichikawa (a T-cell acute lymphoblastic leukemia); and SEM (a B-cell ALL). Each assay was screened using 3 different cell culture media: homemade human plasma-Like medium with 10% dialyzed fetal bovine serum (HPLM+ds); RPMI1640 with 10% untreated FBS and 5mM glucose (RPMI+s); and RPMI1640 with 10% dialyzed fetal bovine serum and 5 mM glucose (RPMI+ds).
PROTOCOL TABLE (as described by Inglese J, Shamu CE and Guy RK. 2007)
SEQUENCE No. (e.g., 1, 2, 3, etc.); […] (e.g., Cells, Incubation, Reagent, etc.); VALUE and DESCRIPTION.
1; Cells; 5 uL; white, solid bottom 1536-well Greiner assay plate.
2; Compounds; 23 nL; Kalypsis pin tool (Wako USA) equipped with a 1536-well pin head to transfer to the assay plates.
3; Incubation; 48 hours; 37C incubation.
4; Reagent; 3 uL; CellTiter Glo (Promega).
5; Incubation; 5 min, room temperature
6; Detection; Luminescence, Viewlux PerkinElmer.
NOTES (numbers refer to Sequence numbers above)
1. Briefly, 5 ul of cell reagent was dispensed using a Multidrop Combi Dispenser. The NOMO1 and SEM cells were plated at 500 cells/well and the P12-Ichikawa line at 1000 cells/well.
2. After seeding the cells, 23 nL of MIPE 4.1 library compounds (in DMSO) were added to each plate using a Kalypsys 1536 Pintool dispenser. Bortezomib at final concentration of […] and DMSO were added to each plate as positive and negative controls respectively. For each screen, MIPE 4.1 compounds were added over an eleven-point concentration range […] in 3-fold dilutions.
3. Each plate was covered with a stainless steel gasketed lid to prevent evaporation and incubated for 48 hour at 37C, 95% relative humidity, and 5% CO2.
4-5. Three microliter CellTilter-GloTM luminescent substrate mix (Promega) reagent was added to the assay plate and incubated at room temperature for 5 min.
6. The luminescence signal was measured using a ViewLux (PerkinElmer) multiplate reader with a 2 second exposure time per plate. Data for each compound were normalized as percent viability such that measurements for DMSO and the empty well controls in each plate were defined as 100% and 0%, respectively.
Potency is the fitted concentration of half-maximal effect.

Structure (SMILES)	Potency
C[C@H](NC(=O)Cc1cc(F)cc(F)c1)C(=O)N[C@H](C(=O)OC(C)(C)C)c1ccccc1	inactive
C#CCC(Cc1cnc2nc(N)nc(N)c2n1)c1ccc(C(=O)N[C@@H](CCC(=O)O)C(=O)O)cc1 (stereo not given in full)	0.0372 µM (active)
CN(C)c1ccccc1CN1CCCN(Cc2ccccc2N(C)C)C1c1ccncc1	inactive
CN1C(=O)C[C@H](C(=O)N[C@@H](Cc2cnc[nH]2)C(=O)N2CCC[C@@H]2C(N)=O)NC1=O	inactive
CCc1ccc(CCOc2ccc(CC3SC(=O)NC3=O)cc2)nc1 (stereo not given)	inactive
CC(C)(C)COc1ccc(-n2cc(C(=O)O)cn2)cc1C#N	inactive
CCC(C)N(C)C(=O)c1cc2ccccc2c(-c2ccccc2Cl)n1 (stereo not given)	inactive
O=C(Nc1cc2cc[nH]c2cn1)c1ccccc1	2.96 µM (active)
Cc1c(OCC(F)(F)F)ccnc1CS(=O)c1nc2ccccc2[nH]1 (stereo not given)	inactive
NC(=O)c1cccnc1	inactive
O=S(=O)(NCCNCC=Cc1ccc(Br)cc1)c1cccc2cnccc12	inactive
CCC(C)(Oc1ccc(C2(c3ccc(OC(C)(CC)C(=O)O)cc3)CCCCC2)cc1)C(=O)O (stereo not given)	inactive
CN1CC(=O)N2C(Cc3c([nH]c4ccccc34)[C@H]2c2ccc3c(c2)OCO3)C1=O (stereo not given in full)	inactive
CN(C)CCC=C1c2ccccc2C=Cc2ccccc21	inactive
CC(C)Nc1cc(C(F)(F)F)cc2nc(NC(=O)c3cccnc3)nn12	0.935 µM (active)
CC(=O)OCC(=O)[C@@]1(O)CC[C@H]2[C@@H]3CCC4=CC(=O)CC[C@]4(C)[C@@H]3C(=O)C[C@@]21C	inactive
COc1cc([C@H]2Oc3cc([C@H]4Oc5cc(O)cc(O)c5C(=O)[C@H]4O)ccc3O[C@H]2CO)ccc1O	inactive
N#Cc1ccnc(N2C(=O)CC[C@H]2C(=O)N(c2cncc(F)c2)[C@H](C(=O)NC2CC(F)(F)C2)c2ccccc2Cl)c1	1.48 µM (active)
C1COC(NC(C2CC2)C2CC2)=N1	inactive
COc1c(N2CCNC(C)C2)c(F)cc2c(=O)c(C(=O)O)cn(C3CC3)c12 (stereo not given)	inactive

Structure (SMILES)	Potency
C[N+](C)(C)CC(=O)O	inactive
CO[C@H]1O[C@@H]2O[C@@]3(C)CC[C@@H]4[C@@H](C)CC[C@@H]([C@H]1C)[C@@]24OO3	inactive
O=C1c2c(O)cccc2[C@@H]([C@@H]2O[C@H](CO)[C@@H](O)[C@H](O)[C@H]2O)c2cc(CO)cc(O)c21	inactive
Cn1cc(-c2ccncc2)c(-c2ccc(OCc3ccc4ccccc4n3)cc2)n1	14.8 µM (active)
Cc1coc2c1C(=O)C(=O)c1c-2ccc2c1CCCC2(C)C	inactive
COCCCN1CCC(NC(=O)c2cc(Cl)c(N)c3c2OCC3)CC1	inactive
CO[C@@H]1[C@@H](OC(N)=O)[C@@H](O)[C@H](Oc2ccc3c(O)c(NC(=O)c4ccc(O)c(CC=C(C)C)c4)c(=O)oc3c2C)OC1(C)C	inactive
CN1CCC(=C2c3ccccc3C=Cc3ccccc32)CC1	inactive
O=C(CCc1ccc(O)cc1)c1c(O)cc(O)cc1O[C@@H]1O[C@H](CO)[C@H](O)[C@H](O)[C@H]1O	inactive
CC[N+](CC)(CC)CCOc1cccc(OCC[N+](CC)(CC)CC)c1OCC[N+](CC)(CC)CC	inactive
O=C(O)C(=O)Nc1cccc(C2=NN=N[N]2)c1	inactive
COc1ccc(-c2ccc3ncc4c(c3c2)n(-c2ccc(N3CCNCC3)c(C(F)(F)F)c2)c(=O)n4C)cn1	1.05 µM (active)
O=C(O)CCc1ccc(NCc2cccc(Oc3ccccc3)c2)cc1	inactive
OC[C@H]1O[C@@H](n2cnc3c2NC=NC[C@@H]3O)C[C@H]1O	inactive
CC(C)[C@H](N)C(=O)OCCOCn1cnc2c(=O)[nH]c(N)nc21	inactive
COc1ccc(COc2cc3oc(=O)c4cc(C(C)O)ccc4c3cc2OC)cc1 (stereo not given)	inactive
Cc1cccc(Nc2nc(-c3ccncc3)cs2)c1	inactive
O=C(NCc1ccccc1)c1csc(Nc2ccncn2)n1	6.62 µM (active)
O=C(/C=C\n1cnc(-c2cc(C(F)(F)F)cc(C(F)(F)F)c2)n1)NNc1cnccn1	0.588 µM (active)
CON=C(C(=O)N[C@@H]1C(=O)N2C(C(=O)O)=C(Cn3ccc(=N)n3CCO)CS[C@H]12)c1csc(N)n1	inactive
